# Test results reported in publication PMC11062922 (Nature Chemical Biology, 2023).
# Read-outs that look alike come from different tables or passages of the source.
# Key:
# Parameters in all cases: species or system human, MV4-11 + K-562 + COLO205 + SK-N-BE2 + OVCAR-8
# BUB1 = conditions: read-out: apparent Kd, n = 1
# MAP4K5 = conditions: read-out: apparent Kd, n = 1
# TAOK1 = conditions: read-out: apparent Kd, n = 1
# NQO1 = conditions: read-out: apparent Kd, n = 1
# NLK = conditions: read-out: apparent Kd, compound concentrations: 100 nM and 1000 nM (sheet 'Samples'), n = 1
# EPHA5 = conditions: read-out: apparent Kd, n = 1
# MAPKAPK2 = conditions: read-out: apparent Kd, n = 1
# EPHA2 = conditions: read-out: apparent Kd, n = 1
# EPHB1 = conditions: read-out: apparent Kd, n = 1
# EPHB2 = conditions: read-out: apparent Kd, n = 1
# ERCC2 = conditions: read-out: apparent Kd, n = 1
# PIK3CD = conditions: read-out: apparent Kd, compound concentrations: 100 nM and 1000 nM (sheet 'Samples'), n = 1
# ADCK3 = conditions: read-out: apparent Kd; compound concentrations: 100 nM and 1000 nM (sheet 'Samples'), CATDS: 3.3548638845590201E-2; n = 1
# MAP2K2 = conditions: read-out: apparent Kd; compound concentrations: 100 nM and 1000 nM (sheet 'Samples'), CATDS: 3.1784212717953002E-2; n = 1
# CSNK1A1 = conditions: read-out: apparent Kd; compound concentrations:100 nM and 1000 nM (sheet 'Samples'); n = 1
# CSNK1D = conditions: read-out: apparent Kd; compound concentrations:100 nM and 1000 nM (sheet 'Samples'); n = 1
# [1] = compound concentrations:100 nM and 1000 nM (sheet 'Samples')
smiles,measurement,setting,value
CC(C)c1nc(-c2cccc(NS(=O)(=O)c3ccccc3)c2)c(-c2ccnc(Nc3ccc4c(c3)CN(C)CC4)n2)s1 [GSK1649598A],potency estimated from few doses,"BUB1; compound concentrations: 100 nM and 1000 nM (sheet 'Samples'), CATDS: 1.7014993428197001E-2",579 nM
same,potency estimated from few doses,"MAP4K5; compound concentrations: 100 nM and 1000 nM (sheet 'Samples'), CATDS: 1.3446008257637299E-2",1320 nM
same,potency estimated from few doses,"TAOK1; compound concentrations: 100 nM and 1000 nM (sheet 'Samples'), CATDS: 1.55271176192178E-2",769 nM
Cl.Cl.Cl.c1ccc(Oc2ccc(Nc3ccnc4cc(-c5ccc(CN6CCNCC6)o5)ccc34)cc2)nc1.c1ccc(Oc2ccc(Nc3ccnc4cc(-c5ccc(CN6CCNCC6)o5)ccc34)cc2)nc1 [GW567142A],potency estimated from few doses,"NQO1; compound concentrations: 100 nM and 1000 nM (sheet 'Samples'), CATDS: 1.8216900253795E-2",1580 nM
Cc1nn(C)c2cc(N(C)c3ccnc(Nc4cccc(S(N)(=O)=O)c4)n3)ccc12.Cl [GW770220A],potency estimated from few doses,NLK; CATDS: 0.27942165636777999,1030 nM
CS(=O)(=O)CCNCc1ccc(-c2ccc3ncnc(Nc4ccc(OCc5cccc(F)c5)c(C(F)(F)F)c4)c3c2)o1 [GW576484X],potency estimated from few doses,"EPHA5; compound concentrations: 100 nM and 1000 nM (sheet 'Samples'), CATDS: 6.1198720687785702E-2",1290 nM
same,potency estimated from few doses,"MAPKAPK2; compound concentrations: 100 nM and 1000 nM (sheet 'Samples'), CATDS: 5.1625153721040297E-2",1830 nM
same,potency estimated from few doses,NLK; CATDS: 4.7895996711747497E-2,2180 nM
same,potency estimated from few doses,"TAOK1; compound concentrations: 100 nM and 1000 nM (sheet 'Samples'), CATDS: 9.5612553502410894E-2",618 nM
Cc1ccc(O)cc1Nc1ccnc2ccc(C(C)(C)C)cc12 [GW856805X],potency estimated from few doses,"EPHA2; compound concentrations: 100 nM and 1000 nM (sheet 'Samples'), CATDS: 8.0596912814025104E-2",18.5 nM
same,potency estimated from few doses,"EPHA5; compound concentrations: 100 nM and 1000 nM (sheet 'Samples'), CATDS: 8.5514092870098604E-2",16.4 nM
same,potency estimated from few doses,"EPHB1; compound concentrations: 100 nM and 1000 nM (sheet 'Samples'), CATDS: 6.9197667639957702E-2",25.7 nM
same,potency estimated from few doses,"EPHB2; compound concentrations: 100 nM and 1000 nM (sheet 'Samples'), CATDS: 6.5287043089823998E-2",29.3 nM
Cc1cc(O)cc(C)c1/C=C/c1cncc(-c2nn[nH]n2)c1.Cl [GW441806A],potency estimated from few doses,"EPHA2; compound concentrations: 100 nM and 1000 nM (sheet 'Samples'), CATDS: 4.6112446535010898E-2",1310 nM
CN(C)Cc1ccc(-c2ccc3c(Nc4ccc(Oc5ccccn5)cc4)ccnc3c2)o1 [GW567148X],potency estimated from few doses,"EPHA5; compound concentrations: 100 nM and 1000 nM (sheet 'Samples'), CATDS: 2.06539246385424E-2",902 nM
same,potency estimated from few doses,"EPHB1; compound concentrations: 100 nM and 1000 nM (sheet 'Samples'), CATDS: 2.01059548951249E-2",977 nM
same,potency estimated from few doses,"EPHB2; compound concentrations: 100 nM and 1000 nM (sheet 'Samples'), CATDS: 2.3863521838316901E-2",615 nM
same,potency estimated from few doses,"ERCC2; compound concentrations: 100 nM and 1000 nM (sheet 'Samples'), CATDS: 2.5327932043398099E-2",534 nM
O=S(=O)(CCOCc1ccc(-c2ccc3ncnc(Nc4ccc(OCc5cccc(F)c5)c(Cl)c4)c3c2)o1)c1ccccc1 [GW615311X],potency estimated from few doses,PIK3CD; CATDS: 0.10575353255485199,176 nM
CN1CCc2ccc(Nc3nccc(-c4c(-c5cccc(NC(=O)c6c(F)cccc6F)c5)nc5ccccn45)n3)cc2C1.Cl [GSK1010829B],potency estimated from few doses,"MAP4K5; compound concentrations: 100 nM and 1000 nM (sheet 'Samples'), CATDS: 3.0196131161379001E-2",2130 nM
same,potency estimated from few doses,"TAOK1; compound concentrations: 100 nM and 1000 nM (sheet 'Samples'), CATDS: 4.1687643746907199E-2",830 nM
CC(=O)N1CCN(c2ccc(Nc3nccc(-c4sc(C(C)C)nc4-c4cccc(NS(=O)(=O)c5ccccc5)c4)n3)cn2)CC1 [GSK1645872A],potency estimated from few doses,ADCK3,570 nM
same,potency estimated from few doses,"BUB1; compound concentrations: 100 nM and 1000 nM (sheet 'Samples'), CATDS: 3.26865073204873E-2",604 nM
COc1cc2ncn(-c3cc(OCCCc4ccccc4)c(C(N)=O)s3)c2cc1OC [GSK205189A],potency estimated from few doses,EPHA5; [1],720 nM
same,potency estimated from few doses,EPHB1; [1],958 nM
same,potency estimated from few doses,EPHB2; [1],697 nM
same,potency estimated from few doses,ERCC2; [1],39.9 nM
CC(=O)N1CCN(c2ccc(Nc3nccc(-c4sc(C(C)C)nc4-c4cccc(NS(=O)(=O)c5cccc(Cl)c5)c4)n3)cn2)CC1 [GSK1660437A],potency estimated from few doses,"BUB1; compound concentrations: 100 nM and 1000 nM (sheet 'Samples'), CATDS: 4.8956093582398198E-2",873 nM
CC(C)c1nc(-c2cccc(NS(=O)(=O)c3c(F)cccc3F)c2F)c(-c2ccnc(Nc3ccc(N4CCOCC4)nc3)n2)s1 [GSK2008607A],potency estimated from few doses,"BUB1; compound concentrations: 100 nM and 1000 nM (sheet 'Samples'), CATDS: 2.5044910199505301E-2",721 nM
Cn1cc(-c2ccc3c(c2)CCN3C(=O)Cc2cc(F)cc(C(F)(F)F)c2)c2c(N)ncnc21 [GSK2635225A],potency estimated from few doses,PIK3CD; CATDS: 0.457718684353002,139 nM
Cn1cc(-c2cnc(N)c3c(-c4ccc5c(c4)CCN5C(=O)Cc4ccccc4)csc23)cn1 [GSK2593074A],potency estimated from few doses,MAP4K5; [1],302 nM
CN1CCN(Cc2ccc(-c3ccc4c(Nc5ccc(Oc6ccccn6)cc5)ccnc4c3)o2)CC1 [GW567140X],potency estimated from few doses,MAP2K2,2090 nM
COc1cc2ncn(-c3cc(OCc4ccncc4)c(C(N)=O)s3)c2cc1OC [GSK336313A],potency estimated from few doses,NQO1; [1],1230 nM
CC(C)c1nc(-c2cccc(NS(=O)(=O)c3c(F)cccc3F)c2)c(-c2ccnc(Nc3ccc(N4CCOCC4)nc3)n2)s1.Cl [GSK1723980B],potency estimated from few doses,"BUB1; compound concentrations: 100 nM and 1000 nM (sheet 'Samples'), CATDS: 3.0141053938719398E-2",191 nM
Cl.Cn1c(=O)c(Cc2ccc(F)cc2F)cc2cnc(NC3CCOCC3)nc21 [RO3308757-001],potency estimated from few doses,EPHA2; [1],1130 nM
same,potency estimated from few doses,EPHA5; [1],399 nM
same,potency estimated from few doses,EPHB1; [1],541 nM
same,potency estimated from few doses,EPHB2; [1],364 nM
same,potency estimated from few doses,ERCC2; [1],239 nM
same,potency estimated from few doses,MAPKAPK2; [1],669 nM
Fc1ccc(-c2c(-c3ccncc3)[nH]c3nccnc23)cc1 [RO1155697-000],potency estimated from few doses,BUB1; [1],1970 nM
same,potency estimated from few doses,CSNK1A1,667 nM
same,potency estimated from few doses,CSNK1D,8.23 nM
same,potency estimated from few doses,NQO1; [1],1590 nM
same,potency estimated from few doses,TAOK1; [1],1150 nM
